Measured values taken from the supplement of paper PMC7156485.
± gives the standard deviation of the averaged measurements.
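Further: TDF denotes transformed human dermal fibroblasts of mesenchymal origin.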

Each molecule was assayed on HCC1569 (assay: cell number relative to DMSO (% of DMSO); higher = more cells (less growth inhibition / toxicity)). Conditions: concentration: 10 µM; 24 h.
In short: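 After 24 h at 37 °C with compounds at 10 µM, in triplicate, HCC1569 and TDF cells were fixed with 3.7% formaldehyde. Immunostaining used a rabbit anti-H1.0 antibody and an AlexaFluor 647 secondary, with DAPI, and six fields per well were imaged at ×10. H1.0 nuclear intensity or cell number is presented as percent of the plate control, from the median of replicates, with HCC1569 values smoothed for positional effects.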
For `COc1ccc(C(=O)OC2CCC3(C)C4CCC5C6(O)CC(O)C7(O)C(CN8CC(C)CCC8C7(C)O)C6(O)CC53OC24O)cc1OC` (centres undefined) [Veratridine], the cell number was 107.
With `CC1=NN=C(c2ccc(N)cc2)c2cc3c(cc2C1)OCO3.Cl` the cell number was 97.4.
In the case of `CC(=O)c1c(O)c(C)c(O)c(Cc2c(O)c3c(c(C(=O)C=Cc4ccccc4)c2O)OC(C)(C)C=C3)c1O` [Rottlerin], the cell number is reported as 82.5 ± 13.
`CNC1CC(c2ccc(Cl)c(Cl)c2)c2ccccc21.Cl` (centres undefined) [Indatraline hydrochloride] was tested, and the cell number was 84.1.
Work on `COc1ccc(C(=O)c2c(C)n(CCN3CCOCC3)c3ccccc23)cc1` [Pravadoline] yielded a cell number of 110.
`CN1C(=O)CCS(=O)(=O)C1c1ccc(Cl)cc1` (centres undefined) [Chlormezanone] showed a cell number of 101.
In the case of `CCC(C)CC(C)N` (centres undefined) [1,3-dimethylpentylamine], the cell number is reported as 103.
For `CCCN(CCC)CCc1c[nH]c2ccc(C(N)=O)cc12.O=C(O)C=CC(=O)O` [N,N-Dipropyl-5-carboxamidotryptamine maleate], the cell number was 99.4.
With `Cl.Cl.Clc1cccc(N2CCNCC2)c1` [1-(3-Chlorophenyl)piperazine dihydrochloride] the cell number was 83.5.
`CCC1C2CC3C4N(C)c5ccccc5C45CC(C2C5O)N3C1O` (centres undefined) [Ajmaline] gave a cell number of 101.
In the case of `COc1ccc(CC2NCCc3cc(OC)c(OC)cc32)cc1OC.Cl` (centres undefined), the cell number is reported as 99.3.
`NC(=O)CI` [Iodoacetamide] showed a cell number of 47.9.
Work on `CC(N)Cc1c[nH]c2ccc(OCc3cccs3)cc12.Cl` (centres undefined) yielded a cell number of 102.
Molecule `CC1CN(C2CCC(C#N)(c3ccc(F)cc3)CC2)CCC1(C(=O)O)c1ccccc1.Cl` (centres undefined) [Levocabastine.HCl] has a cell number of 102.
`CC(=O)OCC1=C(C(=O)[O-])N2C(=O)C(NC(=O)CCCC(N)C(=O)[O-])C2SC1.[Zn+2]` (centres undefined) [Cephalosporin C zinc salt] showed a cell number of 101.
In the case of `Cc1c(N)nc(C(CC(N)=O)NCC(N)C(N)=O)nc1C(=O)NC(C(=O)NC(C)C(O)C(C)C(=O)NC(C(=O)NCCc1nc(-c2nc(C(=O)NCCC[S+](C)C)cs2)cs1)C(C)O)C(OC1OC(CO)C(O)C(O)C1OC1OC(CO)C(O)C(OC(N)=O)C1O)c1cnc[nH]1.O=S(=O)([O-])O` (centres undefined) [Bleomycin sulfate], the cell number is reported as 93.1.
`CNC(=O)Oc1ccc2c(c1)C1(C)CCN(C)C1N2C.CNC(=O)Oc1ccc2c(c1)C1(C)CCN(C)C1N2C.O=S(=O)(O)O` (centres undefined) [Physostigmine sulfate] showed a cell number of 97.1.
With `Oc1ccc2c3c1OC1C(O)CCC4(O)C(C2)N(CC2CCC2)CCC314` (centres undefined) [Nalbuphine] the cell number was 105.
In the case of `NC(C(=O)O)c1cc(=O)[nH]o1` (racemic), the cell number is reported as 104.
For `C=CCN1CCC23c4c5ccc(O)c4OC2C(=O)CCC3(O)C1C5.Cl` (centres undefined) [Naloxone hydrochloride], the cell number was 104.
`CC(=O)NC1CN2CCC(O)C2C(O)C1O` (centres undefined) [6-Acetamido-6-deoxy-castanospermine] was tested, and the cell number was 103.
`C=C(C)C1CNC(C(=O)O)C1CC(=O)O` (centres undefined) [Kainic acid] gave a cell number of 103 ± 3.2.
Work on `CN1CC(CO)CC2c3cccc4[nH]cc(c34)CC21` (centres undefined) [9,10-Dihydrolysergol] yielded a cell number of 96.5.
`CCCN1CC(CSC)CC2c3cccc4[nH]cc(c34)CC21.CS(=O)(=O)O` (centres undefined) [Pergolide methanesulfonate] was tested, and the cell number was 98.8.
For `COc1ccc2c(c1)=NC1=C(C)NCCC=21` [Harmaline], the cell number was 99.3.
For `CC12NC(Cc3ccccc31)c1ccccc12.O=C(O)C=CC(=O)O` (single isomer, unassigned; (+)) [(+)-MK-801 hydrogen maleate], the cell number was 103.
Work on `CCC1CN2CCc3cc(OC)c(OC)cc3C2CC1CC1NCCc2cc(OC)c(OC)cc21.Cl.Cl` (centres undefined) [Emetine dihydrochloride hydrate] yielded a cell number of 57.5.
`O=S1(=O)N(CCN2CC=C(c3c[nH]c4cc(F)ccc34)CC2)c2cccc3c2N1CCC3` showed a cell number of 101.
`CCC12C=CCN3CCC4(c5ccc(OC)cc5N(C)C4C(O)(C(=O)OC)C1OC(C)=O)C32` (centres undefined) [Vindoline] gave a cell number of 102.
Molecule `Cl.c1ccc2sc(C3(N4CCCCC4)CCCCC3)cc2c1` [BTCP hydrochloride] has a cell number of 100.
`CN1CC(CO)C=C2c3cccc4[nH]cc(c34)CC21` (centres undefined) [Lysergol] showed a cell number of 100.
Work on `CCCN(CCC)C1CCc2c(F)ccc(O)c2C1.Cl` (stereo not drawn) [R(+)-UH-301 hydrochloride] yielded a cell number of 103.
In the case of `CS(=O)(=O)O.Oc1ccc2c3c1OC1c4oc5ccccc5c4CC4(O)C(C2)N(CC2CC2)CCC314` (centres undefined) [Naltriben methanesulfonate], the cell number is reported as 98.1.
`CCC(C)C(=O)OC1C(O)C2C(CN3CC(C)CCC3C2(C)O)C2CC34OC5(O)C(OC(=O)C(C)(O)C(C)O)CCC3(C)C5C(OC(C)=O)C(OC(C)=O)C4C21O` (centres undefined) [Protoveratrine B] gave a cell number of 104.
With `CC1(O)CC23CC(O)C4(O)C(CC(O)C4(C)C)C(C)(O)C2CCC1C3O` (centres undefined) [Grayanotoxin III] the cell number was 99.6.
With `CC(C)(C)NCC(O)c1ccccc1Cl` (centres undefined) [Tulobuterol] the cell number was 111.
Work on `Cc1cc(C(=O)CN2CCCC2)c(C)n1-c1ccc(F)cc1` yielded a cell number of 99.
For `O=C1NC(=O)c2c1c1c3ccccc3[nH]c1c1[nH]c3ccccc3c21`, the cell number was 98.8.
`OCC1CCCN2CCCCC12` (centres undefined) [Lupinine] showed a cell number of 109.
